# Assays:
# Settings in all cases: concentration: 1 μM, replicates: in singlicate; n = 1
# TSSK1B = test system: TSSK1B
# TSSK3 = test system: TSSK3
# TTK = test system: TTK
# TXK = test system: TXK
# [1] = test system: TYK2(JH1domain-catalytic)
# [2] = test system: TYK2(JH2domain-pseudokinase)
# TYRO3 = test system: TYRO3
# ULK1 = test system: ULK1
# ULK2 = test system: ULK2
# ULK3 = test system: ULK3
# VEGFR2 = test system: T1, VEGFR2
# T1 construct: gene KDR
# VPS34 = test system: T2, VPS34
# T2 construct: gene PIK3C3
# VRK2 = test system: VRK2
# WEE1 = test system: WEE1
# WEE2 = test system: WEE2
# WNK1 = test system: WNK1
# WNK2 = test system: WNK2
# WNK3 = test system: WNK3
# WNK4 = test system: WNK4
# YANK1 = test system: T3, YANK1
# T3 construct: gene STK32A
# 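Also: KINOMEscan kinase panel screen.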
SMILES,%Inh (TSSK1B),%Inh (TSSK3),%Inh (TTK),%Inh (TXK),%Inh [1],%Inh [2],%Inh (TYRO3),%Inh (ULK1),%Inh (ULK2),%Inh (ULK3),%Inh (VEGFR2),%Inh (VPS34),%Inh (VRK2),%Inh (WEE1),%Inh (WEE2),%Inh (WNK1),%Inh (WNK2),%Inh (WNK3),%Inh (WNK4),%Inh (YANK1)
CNc1nc(-c2ccc3c(N)n[nH]c3c2)cc(N2C[C@@H](C(=O)NC3CCCCC3)OC[C@H]2C)n1 [GSK2375584],0%,23%,7%,0%,0%,12%,0%,0%,0%,0%,17%,0%,43%,29%,3%,5%,25%,28%,41%,7%
Nc1cccc(-c2ccc3c(N)n[nH]c3c2)n1 [GSK2192730],0%,10%,6%,17%,12%,17%,0%,5%,0%,18%,19%,1%,0%,0%,0%,23%,0%,0%,0%,5%
O=c1cc(N2CCOCC2)nc2n(Cc3ccccc3F)ccn12 [GSK2297428],0%,13%,0%,0%,0%,0%,0%,0%,0%,0%,0%,94%,0%,0%,0%,0%,0%,19%,0%,0%
Cl.Cl.Cl.N#Cc1ccc(CCNc2nccc(-c3cccc(CN4CCNCC4)c3)n2)cc1 [GSK2137462],0%,5%,14%,2%,0%,0%,23%,11%,12%,2%,0%,7%,0%,90.8%,0%,0%,0%,0%,95.5%,12%
CNc1nc(-c2ccc3c(N)n[nH]c3c2)cc(N2C[C@@H](C(=O)Nc3ccccc3)CC[C@H]2C)n1 [GSK2298859],0%,6%,21%,10%,22%,13%,0%,0%,0%,0%,0%,7%,0%,9%,0%,0%,0%,33%,29%,46%
Nc1ncnc2occ(-c3ccc4c(c3)CCN4C(=O)Cc3cc(F)ccc3F)c12 [GSK2645446],0%,4%,0%,0%,2%,3%,0%,0%,0%,0%,0%,0%,0%,0%,13%,1%,14%,38%,60%,0%
Cn1cnc2c(N)ncnc21 [SKF-97623],0%,0%,0%,0%,0%,0%,0%,0%,0%,0%,100%,0%,96.8%,0%,29%,0%,8%,0%,0%,0%
COc1cccc(C2=C(Nc3cc(Cl)c(O)c(Cl)c3)C(=O)NC2=O)c1 [SB-390767],0%,16%,7%,15%,28%,39%,29%,32%,0%,13%,0%,0%,20%,0%,0%,20%,0%,16%,17%,0%
Cn1cncc1C(=O)NC1CCN(c2ccnc(Nc3ccc(F)cc3)n2)C1 (centres unmarked) [GSK1379717],6%,0%,0%,100%,13%,20%,0%,6%,0%,17%,17%,0%,0%,7%,0%,12%,0%,22%,0%,3%
CCc1ccc(-c2ccc3c(c2)-c2n[nH]cc2S(=O)(=O)N3C)cc1,0%,0%,0%,14%,0%,5%,0%,0%,0%,0%,0%,4%,0%,14%,0%,23%,2%,3%,0%,0%
O=C(Nc1n[nH]c2cc(-c3ccsc3)ccc12)C1CC1 [SB-732932],13%,27%,35%,5%,9%,0%,14%,21%,6%,32%,13%,27%,0%,0%,13%,18%,34%,18%,9%,0%
COc1ccc(Nc2nccc(-c3ccc(NC(=O)c4cc5cc(F)ccc5[nH]4)cc3)n2)cc1 [GSK1229496],0%,22%,0%,0%,23%,0%,0%,0%,0%,8%,0%,2%,0%,7%,0%,0%,14%,18%,51%,0%
Cc1ccc(NC(=O)Nc2ccccc2)cc1-c1ccc(C(=O)Nc2ccncc2)cc1 [GSK1398471],0%,0%,2%,0%,0%,0%,15%,12%,0%,7%,0%,0%,0%,26%,0%,0%,36%,0%,0%,9%
COc1cccc(CNC(=O)NC2CCN(c3ccnc(Nc4ccc(F)cc4)n3)C2)c1 (centres unmarked) [GSK1379723],1%,16%,17%,100%,20%,22%,17%,19%,1%,4%,1%,0%,0%,3%,12%,6%,13%,5%,7%,0%
NS(=O)(=O)c1cccc(N/C=C2\C(=O)Nc3ccc(S(=O)(=O)Cc4c(Cl)cccc4Cl)cc32)c1 [GSK398099],21%,14%,0%,6%,30%,27%,0%,13%,4%,19%,0%,0%,0%,10%,20%,20%,8%,0%,0%,1%
COc1cc2ncnc(Nc3cccc(Br)c3)c2cc1OC.Cl [GI230329],0%,16%,0%,4%,–,23%,3%,9%,0%,17%,0%,41%,24%,2%,6%,0%,0%,41%,16%,56%
CCCCc1nn2ncccc2c1-c1ccnc(NC2CC2)n1 [GW684374],0%,9%,0%,0%,6%,32%,0%,0%,0%,0%,0%,0%,4%,34%,0%,3%,15%,26%,14%,6%
Cc1ccccc1-c1cc(-c2c[nH]nc2-c2ccccn2)ccn1 [GW680061],1%,15%,6%,0%,0%,18%,35%,0%,0%,13%,0%,0%,0%,8%,0%,14%,14%,24%,31%,0%
Cc1cccc2c(-c3ccncn3)c(-c3ccc(F)cc3)nn12 [GW515532],16%,0%,14%,12%,30%,24%,0%,19%,0%,10%,5%,30%,0%,0%,0%,16%,0%,22%,0%,26%
Cc1ccc(NC(=O)Nc2ccc(Cl)cc2)cc1-c1ccc(C(=O)Nc2ccncc2)cc1 [GSK1398472],0%,11%,0%,47%,62%,13%,4%,8%,0%,0%,9%,0%,0%,16%,5%,7%,0%,13%,23%,1%
COc1ccc2cc(-c3nc(-c4ccccc4C(C)C)[nH]c3-c3ccncc3)ccc2c1 [SB-660566],54%,31%,0%,35%,7%,27%,0%,19%,0%,14%,0%,0%,0%,12%,15%,10%,14%,42%,0%,16%

# From PMC5540273 (PLoS ONE, 2017)
